CR mimetic SO: yeast age-related superoxide inhibition as caloric restriction mimetic. S. cerevisiae aged cells, superoxide DHE fluorescence; active compounds read low. superoxide response (% of plate mean), % at 10 µM. 330,000 tested, 0.18% active;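 active = superoxide response under a set limit, about three screen SD below normal, cut at about 65% in these data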;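 note: yeast aged for seven days with compound at 30 °C before DHE staining; 100% = average MFI of all compound-treated wells on the plate with controls excluded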
MOR-DOR ag: agonists of human mu-delta opioid receptor heterodimerization; AID 504326; cells, OPRM1-OPRD1 heterodimerization, luminescence; 340,000 tested, 0.3% active; activation, % at 9.3 µM; P35372+P41143;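 note: 0% = vehicle-treated cells and 100% = reference agonist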
MOR-DOR inv ag: inverse agonist of human OPRM1-OPRD1 heterodimerization | P35372+P41143 | AID 504357 | cell-based MOR-DOR heterodimer luminescence, inverse agonism | 340,000 tested, 0.21% active | inhibition, % at 9.3 µM; in the data active = inhibition above about 22%, passing the limit was not always enough;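 note: 0% = cells with DMSO and 100% = wells without cells with DMSO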
HTR5A ag ctr: activates human HTR5A in OPRM1-OPRD1 agonist counter-screen. P47898. HTR5A agonist assay, luminescence, cell-based. activation, % at 9.3 µM. 340,000 tested, 0.61% active. AID 504692; in the data active = activation mostly above about 9.5%, no sharp cut-off; inactive = mostly below about 7.6%;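 note: 0% = cells with vehicle only and 100% = reference agonist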
PvdQ inh: P. aeruginosa PvdQ acylase inhibition. purified PvdQ acylase, fluorescence plate reader. inhibition, % at 10 µM. 340,000 tested, 0.063% active. AID 488965; in the data active = inhibition above about 30%, passing the limit was not always enough;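 note: 0% = vehicle neutral wells and 100% = reference inhibitor wells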
HTR5A inv ctr: counter-screen for OPRM1-OPRD1 inverse agonists: human HTR5A inverse agonism. HTR5A cell line, luminescence. inhibition, % at 9.3 µM. 340,000 tested, 0.083% active; in the data active = inhibition mostly above about 23%, no sharp cut-off; inactive = mostly below about 18%;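 note: 0% = cells with DMSO and 100% = no-cell wells with DMSO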
OPRM1-D1 ag cf: confirmation of human OPRM1-OPRD1 heterodimerization agonists | 830 tested, 45% active | AID 504904 | shares compounds with MOR-DOR ag | activation, % at 9.3 µM | cells, MOR-DOR heterodimerization, luminescence complementation;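 note: 0% = vehicle-treated cells and 100% = reference agonist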
HTR5A ag counter: activates human HTR5A in OPRM1-OPRD1 agonist counter-screen; HTR5A agonist counterscreen, cell luminescence; shares compounds with MOR-DOR ag; activation, % at 9.3 µM; 830 tested, 8% active; in the data active = activation above about 17%;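 note: 0% = vehicle-treated cells and 100% = reference agonist response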
* marks the source's active call; other numbers are inactive results; i = inactive; nt = no result shown. Rows were chosen to be rich in hits. Some 1.3% of all compounds tested hit in one or more screens of this group. Cut-off read from the data, not from the text of the source, unless noted: active = activation above about 18%; inactive = the rest.

SMILES	CR mimetic SO	MOR-DOR ag	MOR-DOR inv ag	HTR5A ag ctr	PvdQ inh	HTR5A inv ctr	OPRM1-D1 ag cf	HTR5A ag counter
CCOc1ccccc1Nc1ncnc2ccc(Br)cc12	108	-1	4	2	-10	-6	nt	nt
Cc1cc(/C=C2\SC(=Nc3ccc(F)cc3)NC2=O)c(C)n1-c1ccc(S(N)(=O)=O)cc1	125	125*	i	4	-6	-12	24*	3
COc1ccccc1CC(=O)N1CCN(S(=O)(=O)c2ccccc2F)CC1	90	-2	9	6	9	-23	nt	nt
O=C(Cc1ccc(Br)cc1)NNC(=O)c1cccs1	119	-4	21	0	-6	0	nt	nt
CC1(C)Cc2ccccc2C(Nn2cnnc2)=N1	98	0	0	2	4	6	nt	nt
COc1ccc(F)cc1CN1CCN(C(=O)CCC(=O)Nc2nnc(C(C)C)s2)CC1	97	25*	-143	-8	-9	-28	25*	3
OCCC1CN(Cc2cc(F)ccc2-n2cccn2)CCN1C1CCCC1 (stereo unspecified)	97	0	1	4	-18	-7	nt	nt
Cc1cc(C)cc(NC(=O)Cn2nnc(C(=O)NCCc3ccccc3)c2N)c1	88	21*	-104	7	-3	-6	12	8
Cc1ccc(SC2=C(N(C)C)C(=O)c3ccccc3C2=O)cc1	nt	-6	24	-1	18	2	nt	nt
O=C(/C=C/c1cccnc1)c1ccc(F)c(F)c1	110	-2	9	1	3	-4	nt	nt
N#CCC(=O)Nc1ccc(C(=O)NNC(=O)c2ccccc2-n2cccc2)cc1	102	0	1	7	-10	-16	nt	nt
CC(C)C[C@H](NC(=O)N1c2ccccc2NC(=O)[C@@H]1C(C)C)C(=O)N1CCC[C@@H]1C(=O)O	93	-3	16	-2	-12	12	nt	nt
COc1ccc(OC)c(C=Nc2ccccc2-c2nc3ccccc3[nH]2)c1	104	0	-1	5	-31	25	nt	nt
Cc1nnc(SCC(=O)N2CCN(S(=O)(=O)c3ccccc3)CC2)n1Cc1ccccc1	103	-3	18	3	-7	-1	nt	nt
O=C(COc1ccccc1)NCc1ccccc1	93	-1	7	5	-9	-9	nt	nt
Cc1ccc(NC(=O)c2ncn(CCCN[C@H](C)c3cccc4ccccc34)n2)cc1C	nt	85*	-393	6	-7	-22	56*	-1
CCN1CCN(c2ccc([N+](=O)[O-])c(Sc3nc4ccccc4[nH]3)c2)CC1	94	76*	-457	-4	0	10	69*	-3
Cc1ccc(Nc2cc(C)nc3c(C)cccc23)cc1	100	29*	-136	-1	1	3	15	-1
COc1ccc(C(=O)OCC(=O)N(C)C2CCS(=O)(=O)C2)cc1Br (stereo unspecified)	95	76*	-298	-2	5	10	-1	0
O=C(CSc1nnnn1-c1ccccc1)NCC1(N2CCCCC2)CCCCC1	111	-3	14	-6	-8	14	nt	nt
CN(C)CCCN(C(=O)c1ccc(S(=O)(=O)N2CCc3ccccc3C2)cc1)c1nc2c(F)cc(F)cc2s1	109	341*	i	-7	4	17	396*	0
CSc1ccc(C(=O)NCC(c2ccco2)N(C)C)cc1[N+](=O)[O-] (stereo unspecified)	87	251*	i	6	-4	-17	242*	1
CC(=O)Cc1cc(O)c2ccccc2c1OC(=O)c1ccc(Br)cc1	112	20*	-101	8	-17	1	11	13
COc1ccccc1N1CCN(C(=O)c2ccc(-c3nc4ccccc4s3)o2)CC1	127	2	-7	9	-6	-23	nt	nt
O=C(CSc1ccc(Cl)cc1)Nc1cccc(-c2nc3ccccc3[nH]2)c1	108	34*	-203	2	0	-6	13	8
SMILES	CR mimetic SO	MOR-DOR ag	MOR-DOR inv ag	HTR5A ag ctr	PvdQ inh	HTR5A inv ctr	OPRM1-D1 ag cf	HTR5A ag counter
Cc1ccc2sc(N(CCCN(C)C)C(=O)c3ccc(S(=O)(=O)N(C)Cc4ccccc4)cc3)nc2c1C	102	40*	-260	0	-6	0	1	-2
COc1ccc(-n2nc3c(c2NC(=O)COc2ccccc2F)CS(=O)(=O)C3)cc1	100	-2	11	-1	-13	-18	nt	nt
Cc1nc2nc(C)n(CCN3CCOCC3)c(=O)c2c(-c2cccc([N+](=O)[O-])c2)c1C(=O)CCCCCCCCCCN1CCC(c2ccccc2)(c2ccccc2)CC1	nt	26*	-113	8	-15	-29	131*	6
Nc1nonc1C(=O)NCCNCc1cc(Br)ccc1OCc1ccc(F)cc1	99	4	-17	-4	-9	9	nt	nt
CCOc1cc(C2c3c(oc4ccccc4c3=O)C(=O)N2c2nccs2)ccc1O (stereo unspecified)	115	24*	-125	-4	-10	-32	1	2
O=C(/C=C/c1ccccc1[N+](=O)[O-])NCCCN1CCCC1=O	105	-2	12	2	6	-1	nt	nt
CCN(c1nc(N)c(C(=O)N=C(N)N)nc1Cl)C(C)C	99	51*	-282	2	-3	-11	95*	-3
COC(=O)C1CCN(C(=O)Cn2nnc(-c3cccc(F)c3)n2)CC1	115	-2	9	4	12	-13	nt	nt
Cc1ccc2c(c1C)-c1c(ccc(C)c1C)C(=O)C2=O	nt	21*	-93	3	-12	-12	21*	6
Cc1ccccc1NC(=O)C(=O)c1cn(C)c2ccccc12	95	24*	-116	3	6	-8	1	-1
O=C(CSc1ccccc1)Nc1ccc(-c2nc3ccccc3[nH]2)cc1	114	22*	-111	8	-11	-32	5	-2
Cc1ccn2cc(-c3cc4ccccc4oc3=O)nc2c1	nt	20*	-102	0	2	-17	12	5
COCC(C)NC(=O)CSc1nc2cc(S(=O)(=O)N3CCCCC3)ccc2o1 (stereo unspecified)	99	-3	11	0	-11	-1	nt	nt
CC(C)c1ccc(NC2CCCN(C(=O)CN3C(=O)CSC3=O)C2)cc1 (stereo unspecified)	75	-1	3	-1	-9	-11	nt	nt
Cc1nc(NCC(c2ccccc2)N(C)C)c2c(C)c(C)sc2n1 (stereo unspecified)	103	37*	-302	5	-13	-14	48*	7
Cc1ccc(S(=O)(=O)NCCC(=O)Nc2ncccc2O)cc1C	93	-1	8	-1	-8	10	nt	nt

Bioassay records deposited in PubChem BioAssay by several laboratories.
